This excerpt belongs to a sample that is enriched for hits.
TTR transcr act: TTR transcription activation, primary screen; SH-SY5Y TTR promoter Gaussia luciferase, luminescence; 100% = recombinant luciferase protein wells; activation, % at 16.7 µM; actives 1.3% (n = 92,000);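 active = activation above the mean of all tested compounds plus 3 SD, cut at about 9.5% in these data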;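 note: cells exposed to compounds for one day before reading; 0% = median of all test compound wells on the plate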
* hit, by the source's call.

SMILES	TTR transcr act
O=C(NC12CC3CC(CC(C3)C1)C2)c1ccccc1O	9.9*
COc1ccc(CC(=O)NCc2ccccc2)cc1OC	0
O=C1CC(c2ccc3ccccc3c2)N=C2N(Cc3ccc4c(c3)OCO4)C/C(=C/c3ccccc3)N12 (stereo not given)	-1
C[C@]12C(=O)N(c3ccccc3)C(=O)N1[C@H]1c3ccccc3OC[C@@H]1[C@H]2c1ccccc1	11*
CCCCOC(=O)CCN1C(=O)/C(=C/c2ccccc2)SC1=S	1
CCOC(=O)c1sc(N)nc1-c1ccccc1	1
CCCCC(=O)NCCNc1nc2c(c(=O)n(C)c(=O)n2C)n1Cc1ccc(F)cc1	14*
CCOC(=O)C1CCCN(Cc2cc(Br)c(OC)cc2OC)C1 (stereo not given)	3
COc1cc(C2(c3ccc(O)c(OC)c3)C(=O)N(C)c3ccc(C)cc32)ccc1O	1
Nn1c(SCC(=O)Nc2ccc3c(c2)OCO3)nncc1=O	-2
CC(C)OC(=O)C1C(=O)CC(C)(O)C(C(=O)OC(C)C)C1c1cccnc1 (stereo not given)	12*
CCN(C[C@H]1N[C@@](Cc2ccccc2)(C(=O)OC)[C@H]2C(=O)N(Cc3ccccc3)C(=O)[C@@H]12)C(=O)c1ccccc1	-1
COC(=O)c1cc(COC(=O)c2cccnc2SC)oc1C	41*
CCOC(=O)[C@]12CCCC=C1N(CCCOC)C(=O)[C@@H]2CC(=O)N1CCCC1	3
CC[C@@H](OP(=O)(O)[C@@H](C)N)C(=O)O	0
CCN1CCCCC(NC(=O)COCc2ccccc2)C1=O (stereo not given)	-1
O=C(CCC(=O)N/N=C/c1ccco1)N/N=C/c1ccco1	-1
CCCCn1c(SCC(=O)Nc2oc(C)c3c(C)n[nH]c(=O)c23)nc2cc(S(N)(=O)=O)ccc21	1
COC(=O)c1[nH]c2cc(OC)ccc2c1NC(=O)CCN1CCN(c2cccc(C)c2C)CC1	22*
C/C=C\C=C/C(=O)Nc1cccc(C2=NOC3(C2)C[C@H](C(N)=O)N(C(=O)c2ccc(OC)cc2)C3)c1 (stereo not given in full)	16*
COC(CNC(=O)[C@H](Cc1ccccc1)NC1(C(=O)NC2CCCCC2)CCCC1)OC	0
COC(=O)[C@]12C[C@H](CC(=O)N3CCN(C(=O)c4ccco4)CC3)C(=O)N(CCc3ccc(OC)c(OC)c3)C1=C[C@H](C(C)C)O[C@@H]2C1CC1	1
N#Cc1cc(-c2cccc(Cl)c2)c[nH]c1=O	13*
C[C@H]1[C@@H](OC(=O)NCc2ccc(Cl)cc2)CC[C@@]23CCCN2C(=O)CCC[C@@H]13	-1
CCOc1cc2c(cc1OCC)C(C(=O)O)C(c1cc(OC)c(OC)c(OC)c1)N(C)C2=O (stereo not given)	12*
SMILES	TTR transcr act
CCCCCCCCN1C(=O)[C@H](CC(=O)NCCc2ccccc2OC)C[C@@]2(C(=O)OCC)CCCC=C12	-2
CN(CCOc1ccc(-c2ccn(S(=O)(=O)c3c(Cl)cccc3Cl)n2)cc1)c1ccccn1	15*
CCN(CC)S(=O)(=O)c1ccc(NC(=O)c2ccc(N3CCCC3=O)cc2)cc1	-3
Nc1[nH]c(C(=O)c2ccccc2)c(-c2ccc(Br)cc2)c1C(=O)NCCCN1CCOCC1	3
CCOC(=O)c1sc(N2C(=O)C(O)=C(C(=O)c3ccco3)C2c2cccc([N+](=O)[O-])c2)nc1C (stereo not given)	0
CCC(=O)Nc1nnc(-c2ccco2)o1	1
CCn1c(SCC(=O)Nc2ccc(N(C)C)cc2)nnc1-c1cccc(C)c1	28*
O=C(COc1c(Cl)cc(Cl)cc1Cl)N/N=C/c1ccc[nH]1	9
O=C(Cc1ccccc1)NN1C(=O)C2C(C1=O)C1C=CC2C12CC2 (stereo not given)	-1
O=C(c1cccc(S(=O)(=O)Nc2cccc(C(F)(F)F)c2)c1)N1CCCCC1	1
COC(=O)[C@H](Cc1ccccc1)N1CC=CS1(=O)=O	1
CCOc1ccc(-c2nc(CSCC(=O)NC3CCC3)c(C)o2)cc1	-2
CC(C)[C@H](NC(=O)N1CC(=O)Nc2ccccc21)C(=O)N[C@@H](Cc1ccccc1)C(=O)O	2
CC(=O)c1cccc(NC(=O)c2ccc3c(c2)OCO3)c1	-2
C[C@H]1CN([C@@H](C)CO)S(=O)(=O)c2ccc(Br)cc2O[C@H]1CN(C)C(=O)Cc1ccccc1	2
COc1cccc(C(=O)NCc2cccnc2)c1	-2
Cc1cccc(NCCC(=O)c2ccc([N+](=O)[O-])cc2)c1C	0
COc1cc(CN2CCCC(CO)(Cc3ccccc3)C2)ccc1O (stereo not given)	-1
CCCCOCCCNC(=O)C[C@H]1C[C@@]2(C(=O)OC)C(=C[C@H](C(C)(C)C)O[C@@H]2C)N(Cc2ccc(Cl)cc2Cl)C1=O	0
Cc1ccccc1CN1CCCCC(NC(=O)C2CCCC2)C1=O (stereo not given)	0
CCCCN1CCS(=O)(=O)N(Cc2cn(Cc3ccccc3Br)nn2)C(C(=O)OC)C1 (stereo not given)	-1
CN(CC(=O)NC(=O)Nc1ccccc1F)Cc1ccccc1F	-1
Cc1cccc(C)c1NC(=O)CSc1nnc(C)n1-c1ccccc1	-2
CCOC(=O)c1cccc(NC(=O)CCc2nc(-c3ccccc3F)no2)c1	5
Cc1ccc(-c2cc(C(=O)NC3CCCC3)no2)cc1	-2
SMILES	TTR transcr act
COc1ccc(S(=O)(=O)N(C)C[C@H]2Oc3ccc(NC(=O)C4CC4)cc3C(=O)N([C@H](C)CO)C[C@@H]2C)cc1	12*
COc1ccc(-n2nnnc2/C=C\Nc2ccc(C)cc2)cc1	-2
C[C@H](CO)N1C[C@H](C)[C@H](CN(C)S(=O)(=O)c2cccc(F)c2)Oc2cc(Br)ccc2S1(=O)=O	2
CC[C@@H](C)[C@H](NC(=O)OCc1ccccc1)c1nnc([C@@H](NC(=O)OCc2ccccc2)[C@@H](C)CC)o1	11*
CC1Cc2ccccc2N1C(=O)CSc1nnnn1C (stereo not given)	6
O=S(=O)(c1cc(O)ccc1O)c1cccc2c(S(=O)(=O)c3cc(O)ccc3O)cccc12	-1
CN(CC(=O)N1CCCCC1)S(=O)(=O)c1ccc(Cl)cc1	-1
C=CCN1C(=O)[C@H](CC(=O)N2CCN(C(=O)c3ccco3)CC2)[C@@]2(C(=O)OCC)CCCC=C12	3
O=C(OCC#CCSc1nnc(-c2cccc3ccccc23)o1)c1ccc(F)c(F)c1	0
COc1ccc(-c2nc(SCC(=O)NC3CCCC3)c(-c3ccc(OC)cc3)[nH]2)cc1	-1
O=C(c1ccc(NC(=O)C2(c3ccccc3)CCOCC2)cc1)N1CCOCC1	24*
Cc1ccccc1CN1CCCCC(NC(=O)Cc2cccs2)C1=O (stereo not given)	0
Clc1ccc2nc(CNc3nc(N4CCOCC4)nc4c3ncn4-c3ccsc3)[nH]c2c1	9
c1ccc(-c2ccc(-c3cnc4n3CCCCC4)cc2)cc1	-2
CC1(C)Oc2ccc3ccc(=O)oc3c2C[C@H]1O	2
COC[C@H]1CCCN1c1cccc2c1S(=O)(=O)N1CC[C@H](C1)O2	-1
Cc1ccc(C(=O)Nc2cccc(-c3nc4ncccc4o3)c2)cc1	-1
